Experimental findings from the OligoGym collection are described below.
Further: reference of the scale not given here.

The target in the first assay is SCGB3A1. Put plainly: pooled miR-30 sensor sort-seq; sequence = guide strand. The settings on record: shRNA.
For TCTATGAGGTGGTTCACGGGGA, the sensor-assay potency score (higher = more potent) is -0.221.

AGCTCAGCCACACACTTCTGGG returned a sensor-assay potency score (higher = more potent) of -1.63.

Sequence CTCAGCAGGAGCTTCAGCGGGT registered a sensor-assay potency score (higher = more potent) of -1.59.

ACTAAGAAAGCAGCAGCGGAGC registered a sensor-assay potency score (higher = more potent) of -1.78.

For TCAGCCACACACTTCTGGGAGC, the sensor-assay potency score (higher = more potent) is -1.19.

AAAGCAGCAGCGGAGCTGCAGG yielded a sensor-assay potency score (higher = more potent) of -1.3.

With TCCAGCGCAGCGACAGGCTGGG, the sensor-assay potency score (higher = more potent) was -1.47.

Regarding TAAGAAAGCAGCAGCGGAGCTG, the sensor-assay potency score (higher = more potent) was -0.766.

The sequence TTCACGGGGATGCCCAGGCTGC gave a sensor-assay potency score (higher = more potent) of -1.89.

For AAGAAAGCAGCAGCGGAGCTGC, the sensor-assay potency score (higher = more potent) is -0.859.

In turn, CAGCTCAGCCACACACTTCTGG gave a sensor-assay potency score (higher = more potent) of -1.81.

Sequence TATGAGGTGGTTCACGGGGATG gave a sensor-assay potency score (higher = more potent) of -2.01.

The target in the next assay is SCN10A. Described as above. The settings on record: shRNA.
Turning to TAGTGCTGCTAGCACCTCCTGC, the sensor-assay potency score (higher = more potent) was -0.978.

As to TATGATACTGACAACACTCATT, the sensor-assay potency score (higher = more potent) was -0.905.

Sequence TAATGCTCTAAGAACTCTGAAT displayed a sensor-assay potency score (higher = more potent) of -0.877.

As for TTGACTTTCACATTGACCCAGA, the sensor-assay potency score (higher = more potent) amounted to 0.154.

TTGTCCTGCATCGAATGCCGAG: the sensor-assay potency score (higher = more potent) is -1.18.

For TTAGACAAAATCCTCTTGCCAG, the sensor-assay potency score (higher = more potent) was -0.449.

As to TTGCTTCTCTATCTCCACCAGT, the sensor-assay potency score (higher = more potent) was -0.403.

As for TTGGTCATCAGTCTCCACCATC, the sensor-assay potency score (higher = more potent) was -1.09.

TTCAGCACCATAAATGTCCGGT had a sensor-assay potency score (higher = more potent) of 0.128.

TATTCCAGAATCTTCGCTGTGA showed a sensor-assay potency score (higher = more potent) of 0.727.

TTAACCAAAATAGTGACCGTAA: the sensor-assay potency score (higher = more potent) was found to be 0.123.

The sequence TTGAGCTTCACCCACATGGGGC showed a sensor-assay potency score (higher = more potent) of -0.622.

The target of the next assay is SCN2B. Described as above. The note with it: shRNA.
For TTGTGGTTCACTGTGTAGCAGG, the sensor-assay potency score (higher = more potent) was -0.841.

For the sequence TAAACTGGAAATAACTGTGAAG, the sensor-assay potency score (higher = more potent) is -0.894.

TATATCTATACCTAGAGAGAGA yielded a sensor-assay potency score (higher = more potent) of -1.18.

On to TTGCACTCCTGGTAAGTCCAGT, for which the sensor-assay potency score (higher = more potent) was found to be 0.119.

For TTGATTGGCAGTTAGGTACTGA, the sensor-assay potency score (higher = more potent) turned out to be 0.514.

The sequence ATTGTCTGTCTGCTTAACCTGA returned a sensor-assay potency score (higher = more potent) of -0.931.

Sequence TTCCCTGAGAACTCCACGCGGT showed a sensor-assay potency score (higher = more potent) of -0.473.

Sequence TTGTCTGTCTGCTTAACCTGAC registered a sensor-assay potency score (higher = more potent) of -0.0966.

With TATAGCACACACAACCAAGAAA, the sensor-assay potency score (higher = more potent) is -1.12.

In turn, TTAATTAGGAGGAAGAGACAGA registered a sensor-assay potency score (higher = more potent) of -0.125.

With TTTTTTTCTCCTCACACACTTG, the sensor-assay potency score (higher = more potent) was -1.04.

In turn, TTGCAAAAGAAACTCAGTCTGC showed a sensor-assay potency score (higher = more potent) of -0.173.

The target in a further assay is SCN4A. The description is as above. The note with it: shRNA.
Consider TACTCCACATTCTTGGACCAGG, for which the sensor-assay potency score (higher = more potent) was -1.18.

In turn, TTTGAACTTCTCAAGCATCTGC displayed a sensor-assay potency score (higher = more potent) of 1.21.

On to TGCAGTAGTAGAACTTGCCGGC, for which the sensor-assay potency score (higher = more potent) was 0.0253.
